From PubChem
Dicer processing: inhibitors of Dicer pre-microRNA processing, primary screen, biochemical, cat-ELCCA, chemiluminescence. cat-ELCCA pre-miR-21 Dicer processing; hits give high values. z-score at 25 µM. 47,000 tested, 6% active; in the data active = z-score above about 3, passing the limit was not always enough;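 also: plate controls were vehicle for no effect and no enzyme for full effect; higher signal means more uncleaved substrate so more Dicer inhibition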
Active calls of the source: *. Many of the other results were omitted from the sample, so hits are more common in it than they were.

Results for C=CCNC(=S)NNC(=O)c1sc2nnc(-c3ccccc3)c(-c3ccccc3)c2c1N ?
Dicer processing: 15.6

What do the screens show for `Cc1cc2nc(-c3cc(N)ccc3Cl)oc2cc1C`?
Dicer processing: -1.79

What do the screens show for `COc1ccc(OC)c(C2CC(=O)Oc3c2c(=O)n(C)c2ccccc32)c1` (configuration not stated)?
Dicer processing: -0.64

What do the screens show for `CC(=O)COc1nc2c(c(-c3ccc(Cl)cc3)c1C#N)CCc1ccccc1-2`?
Dicer processing: 3.23*

Results for Cn1c(=O)c2cnc(-c3ccccc3Cl)nc2n(C)c1=O ?
Dicer processing: 2.17

How did CN(C)c1ccc(NC(=O)C2CC(=O)N(c3ccc(Cl)cc3)C2)cc1 (configuration not stated) do in these assays?
Dicer processing: 31.3

Results for O=c1oc2c(Cl)cc(NS(=O)(=O)c3ccccc3)cc2s1 ?
Dicer processing: 11.3*

What do the screens show for `Cc1ccc(I)c(C(N)=O)c1`?
Dicer processing: -0.65

What do the screens show for `O=C1c2cccc3cccc(c23)C(=O)N1c1ccc(Cl)cc1`?
Dicer processing: 6.03*

What do the screens show for `Nc1nccnc1C(=O)N/N=C/c1ccc(Cl)cc1`?
Dicer processing: 1.29

Results for c1coc(-c2nc3sc(-c4ccco4)nc3s2)c1 ?
Dicer processing: -1.77

Results for COc1ccccc1OCCC(=O)O ?
Dicer processing: 2.72

Results for CC(C)(C)Nc1nc(C(=O)O)nc(N2CCOCC2)n1 ?
Dicer processing: 1.35

What do the screens show for `COc1ccc(C2=CC(c3ccc(Cl)cc3)n3nc(CCCO)nc3N2)cc1` (configuration not stated)?
Dicer processing: 2.65

How did Cc1c(OCc2ccc([N+](=O)[O-])cc2)ccc2c1OC(C)(C)C=C2 do in these assays?
Dicer processing: -0.61

Results for Cn1ccnc1SCC(=O)c1ccc(Cl)cc1 ?
Dicer processing: 0.03

What do the screens show for `Cc1c(C(=O)/C=C/N(C)C)sc2ccccc12`?
Dicer processing: -0.86

How did Cc1ccc(C(=O)Nc2nccc(-c3ccc4c(c3)OCCO4)n2)cc1 do in these assays?
Dicer processing: 0.78

What do the screens show for `O=S(=O)(NCCSCc1ccco1)c1cc(S(=O)(=O)c2ccccc2)cs1`?
Dicer processing: 0.93

How did CC1CN(C2CCCCC2)c2nc3c(c(=O)n(CC(=O)O)c(=O)n3C)n2C1 (configuration not stated) do in these assays?
Dicer processing: -1.16

What do the screens show for `CCOC(=O)CC(=O)CSc1nc(N)c2c3c(sc2n1)CCCC3`?
Dicer processing: 5.52*

What do the screens show for `COC(=O)CCSc1nc2c(c(=O)[nH]1)C(C)(C1CCCCC1)Cc1ccccc1-2` (configuration not stated)?
Dicer processing: 3.66*

How did CCCCN(CC)Cc1cn[nH]c1-c1ccc(C)c(C)c1 do in these assays?
Dicer processing: -0.91

What do the screens show for `CC1(C)Cc2ccccc2C2=C(C(=O)N3CCCC3)C(=O)C(=O)N21`?
Dicer processing: -1.27

Results for O=C(OC1CCCCc2cccnc21)c1ccc(Cl)cc1 (configuration not stated) ?
Dicer processing: -1.12

Results for C=CCN1C(=O)C(=O)/C(=C(/O)c2ccc(C)cc2)C1c1cccc(F)c1 (configuration not stated) ?
Dicer processing: 1.73

What do the screens show for `COc1ccc(S(=O)(=O)N2CCN(Cc3ccc4c(c3)OCO4)CC2)cc1`?
Dicer processing: 7.99

What do the screens show for `CC(C)c1ccc(NC(=S)N=C(N)N)cc1`?
Dicer processing: 2.14

What do the screens show for `Cc1ccc(S(=O)(=O)Nc2ccc3[nH]cc(Cl)c3c2)cc1`?
Dicer processing: 3.06*

Results for COc1cc2c(c(OC)c1OC)C(=O)/C(=C/c1ccc(Cl)cc1Cl)C2 ?
Dicer processing: -0.37

How did Cc1cc(C)c(C(=O)CC2(O)C(=O)Nc3ccc(Cl)cc32)c(C)c1 (configuration not stated) do in these assays?
Dicer processing: 4.62*

What do the screens show for `O=C(NNc1cc(Cl)ccc1Cl)C1CCCS1` (configuration not stated)?
Dicer processing: 1.64

How did Cc1ccc(CNCc2ccc3c(c2)OCO3)cc1 do in these assays?
Dicer processing: 0.29

Results for CCCOC(=O)C(C)Oc1ccc2c(=O)c(-c3ccc(Cl)cc3)coc2c1 (configuration not stated) ?
Dicer processing: 3.25*

Results for N#C/C=C/C=C/c1nnn(-c2ccc(Cl)cc2)n1 ?
Dicer processing: -0.21

How did N#Cc1ccc(-c2cccnc2)nc1SCC(=O)O do in these assays?
Dicer processing: 0.66

How did FC(F)(F)c1cc(-c2cccs2)nc2cc(-c3ccco3)nn12 do in these assays?
Dicer processing: 3.54*

How did Nc1c(Cl)cc(-c2noc(-c3cccs3)n2)cc1Cl do in these assays?
Dicer processing: -1.79

How did N/C(CSc1ccc(Cl)cc1)=N\S(=O)(=O)c1cc(Cl)cc(Cl)c1 do in these assays?
Dicer processing: -0.83

How did Oc1cccnc1NC(c1ccc(Cl)cc1)c1ccc2cccnc2c1O (configuration not stated) do in these assays?
Dicer processing: 3.64*

What do the screens show for `O=C(NC(=O)c1ccc(C(F)(F)F)cc1)NN1CCCCCC1`?
Dicer processing: -2.49

How did CCOc1ccc2c(c1)C(OC(C)=O)C(C)(C)C(c1ccc(Br)cc1)N2 (configuration not stated) do in these assays?
Dicer processing: 1.62

What do the screens show for `CSc1c(C#N)c(-c2ccccc2)nn1CC(=O)NN`?
Dicer processing: -0.79

Results for Cc1ccc2nc(Nc3nc(O)cc(=O)[nH]3)nc(C)c2c1 ?
Dicer processing: 2.74

Results for O=c1ccccn1CCOc1ccc(Br)cc1 ?
Dicer processing: 0.23

What do the screens show for `Cc1nc(Nc2ncc3c(n2)CC(C)CC3=O)nc2ccccc12` (configuration not stated)?
Dicer processing: 1.5

Results for Cc1cc(S(=O)(=O)NN)c(C)cc1Cl ?
Dicer processing: -2.69

Results for Cn1c(=O)[nH]c(=O)c2c1nc(N1CCCCC1)n2Cc1ccccc1 ?
Dicer processing: 0.81

Results for Cc1cc2ncc(-c3ccccc3)nc2cc1C ?
Dicer processing: 5.81*

Results for COc1ccc(O)c(C2=NN3C(C2)c2ccccc2OC3c2ccc(O)c(OC)c2)c1 (configuration not stated) ?
Dicer processing: 2.58

How did CCN1C(=O)N(CC)C2NC(=O)NC21 (configuration not stated) do in these assays?
Dicer processing: -0.21

What do the screens show for `COc1ccc(C2Nc3ccc(C)cc3-c3cc(C)nn32)c(OC)c1` (configuration not stated)?
Dicer processing: 0.75

How did FC(F)(F)Oc1ccc(NC(=S)N2CCc3c([nH]c4ccccc34)C2C(F)(F)F)cc1 (configuration not stated) do in these assays?
Dicer processing: 1.05

Results for CCN(CC)CCNc1nc2c(c(=O)n(C)c(=O)n2C)n1Cc1ccc(F)cc1 ?
Dicer processing: 3.29*

How did O=C1OC(Nc2ccc(Cl)c(Cl)c2)c2ccccc21 (configuration not stated) do in these assays?
Dicer processing: 2.17

What do the screens show for `CSc1nn(-c2ccccc2)cc1/C(N)=N/OC(=O)Nc1ccccc1`?
Dicer processing: 3.67

What do the screens show for `Brc1ccc(-c2nnc(SCc3ccccc3)o2)cc1`?
Dicer processing: 1.45

Results for CC(C)(C)c1ccc(C(=O)Nc2ccccc2OC(F)(F)F)s1 ?
Dicer processing: -0.52

How did COC(=O)c1c(OC)ccc(NC(=O)NC(=O)c2c(OC)c(Cl)cc(Cl)c2OC)c1OC do in these assays?
Dicer processing: -0.6

How did COCCNc1cc(C)nc2ccccc12 do in these assays?
Dicer processing: 5.45

Results for CCOC(=O)Cn1c(=O)c(-c2nc(C(C)(C)C)cs2)cn(C(C)C)c1=O ?
Dicer processing: -0.83

Results for CSc1ccc(CN2CCN(S(=O)(=O)c3ccc(C)cc3)CC2)cc1 ?
Dicer processing: -2.06
